Results filed as inconclusive are left out. Entries that show only a call come without a potency. Calls of active or inactive are those of the source. The call rests on the fitted dose curve; in most records, active means well fitted inhibition curve with a large enough effect; inconclusive means small, poorly fitted or top-dose-only effect; inactive means no such curve, though single readings can be large or run the other way.
test: Confirmatory fluorescence-based thiol-reactive (MSTI) qHTS assay for identification of artifact compounds; conditions: MSTI thiol-reactivity probe, 1 h; series mostly up to 39.2 µM
Summary of the method: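 Compounds, dosed in qHTS format, were mixed with 4 uM MSTI probe in 1X PBS pH 7.4 containing 2% DMSO. After 1 hour at room temperature in the dark, fluorescence was measured.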
Potency means the concentration at half of the fitted maximal effect.

Compound	Potency
Cc1ccc(NC(=O)CCn2cccn2)cc1Cl	inactive
CC/C=C/C/C=C/C/C=C/CCCCCCCC(=O)OCC	inactive
COc1ccc(-c2[nH]ncc2C(=O)NCc2cccc(OC)c2)cc1	inactive
Cc1ccccc1C(=O)Nc1cc(C)c(O)c(-c2nc3ccccc3o2)c1	inactive
Cc1ccc(NC(=O)NCC2CCN(Cc3cccc(Cl)c3)CC2)cc1Cl	inactive
Cc1ccc(Cn2ccc(NC(=O)c3cc(-c4ccc(Cl)c(Cl)c4)on3)n2)cc1	inactive
COc1ccc(C(=O)O)cc1Nc1nc2ccc(C)cc2n2cnnc12	inactive
Cc1ccc(C)c(N2CCN(Cc3csc(C)c3)CC2)c1	inactive
COc1ccc(/C=C/c2cc(O)cc(O[C@H]3OC(CO)C(O)C(O)C3O)c2)cc1 (stereo partly drawn)	inactive
COc1ccc(OCc2nnc(-c3ccccc3)o2)cc1	inactive
Clc1ccccc1Cn1c(-c2cccs2)nc2ccccc21	inactive
Cc1cc(C)cc(-n2c(SCC(=O)N3CCCCCC3)nc3c([nH]c4ccccc43)c2=O)c1	inactive
CC(C)C(=O)OC1=CN(Cc2ccccc2)S(=O)(=O)c2ccccc21	inactive
O=C(CSc1nnc(-c2cccc(F)c2)c(-c2cccc(F)c2)n1)NC1CCCCC1	inactive
O=C(/C=C/c1ccc(O)c(O)c1)OC1C[C@](O)(C(=O)O)C[C@@H](O)[C@H]1O (stereo partly drawn)	inactive
COc1ccc(CCn2c3c(c(=O)[nH]c2=S)CN(C(C)C)CN3)cc1OC	inactive
O=C(COc1cccc(Cl)c1)N1CCC(c2nc3ccccc3o2)CC1	inactive

Compound	Potency
COc1ccc(-c2coc3cc(O)ccc3c2=O)c(OC)c1O	inactive
CCOc1ccc(CNC(=O)c2ccc3nc(CC)c(CC)nc3c2)cc1OC	inactive
O=C(O)c1c(CNCc2cccc(F)c2)c2ccccc2n1Cc1ccccc1	inactive
Cc1ccc2cccc(NC(=O)c3ccc(-c4cccc([N+](=O)[O-])c4)o3)c2n1	inactive
Oc1ccc(-c2nc3ccc(Cl)cn3c2Nc2ccc3c(c2)OCO3)cc1	0.77 µM (active)
O=C1CCC(=O)N1CO	inactive
CCCCCCCCCCCCCCCC(=O)N[C@H](CN1CCOCC1)[C@H](O)c1ccccc1	12.2 µM (active)
COc1ccc(-c2cc3ccc(O)c(CN4CCOCC4)c3oc2=O)cc1OC	inactive
COC(=O)c1ccc2nc(C)cc(Nc3ccc(O)cc3)c2c1	inactive
CSc1ncc(C(=O)NCc2ccccc2)c(-c2ccccc2)n1	inactive
Cc1ccc(Cn2cc(CCC(=O)NC3CCCCC3)c3ccccc32)cc1	inactive
O=C(O)c1c(O)c(O)cc2ccccc12	inactive
CCOc1ccc(C(=O)N2CCC(c3nc(-c4ccc(S(=O)(=O)N5CCCC5)cc4)no3)CC2)cc1	inactive
O=S(=O)(Nc1ccc(S(=O)(=O)Nc2nccs2)cc1)c1ccc2ccccc2c1	inactive
COC(=O)[C@@H]1[C@H]2C[C@H]3c4[nH]c5cc(OC)ccc5c4CCN3C[C@@H]2C[C@@H](OC(=O)c2cc(OC)c(OC)c(OC)c2)[C@@H]1OC	7.91 µM (active)
O=S1(=O)N=C(Oc2ccc(Br)cc2)c2ccccc21	inactive
